Reference: ChEMBL document CHEMBL3988442, “University of Dundee, Small-Polar-MMV Screening Library” (2021)
Screen size: about 48,000 compounds; about 13,000 (27%) showed an effect of 50% or more. The list shows a part of the results.

These compounds were tested on Wolbachia pipientis (assay: Anti-Wolbachia Cell-Based Screen). Details: 5 µM.
Format: functional
Design: scale not given: in the data most compounds retested in dose-response had high values

| SMILES | Percent Effect [%] |
| --- | --- |
| CCC[C@@H]1CN(C(=O)c2c(F)ccc(OC)c2F)C[C@H]1C(=O)O | -8.772 |
| COc1cccc(Cc2nnc(SC3CCOC3=O)o2)c1 (stereo not given) | -7.418 |
| Cn1cc(CN2CC[C@H]3O[C@H](C(=O)NC4CC4)CC[C@H]32)c2ccccc21.O=C(O)C(F)(F)F | -3.833 |
| Cc1noc(CCCC(=O)NCC(c2ccco2)N2CCCCC2)n1 (stereo not given) | -0.8117 |
| CCn1cc(CNC2CC(=O)N(CCc3cccc(Cl)c3)C2)cn1 (stereo not given) | -6.807 |
| Cn1cc(C2CCCN2C(=O)c2cnc(-c3ccco3)s2)cn1 (stereo not given) | 97.73 |
| Cc1ccc(C(=O)N2CCCC(c3nncn3C)C2)c(C)c1 (stereo not given) | 142.4 |
| O=C(O)C(F)(F)F.O=C1CCCN1Cc1nnc2n1CCN(Cc1ccco1)CC2 | 95.89 |
| CC1=N[C@@]2(CC[C@@H]3CN(Cc4ccccc4)C[C@@H]32)C(=O)N1CC1CC1.O=C(O)C(F)(F)F | 87 |
| Cc1ccsc1CNC1CCCc2c1cnn2C.Cl (stereo not given) | -3.429 |
| c1cncc(N2CCCn3nnc(CN4CCOCC4)c3C2)c1 | 107.9 |
| CC(C)N(C)[C@@H]1CCN(Cc2ccco2)[C@H]1Cc1ccccc1 | 2.864 |
| O=C1CC2(CCN(C(=O)c3ccccn3)C2)Nc2ccccc2N1 (stereo not given) | 110.2 |
| NC(=O)C(NC1CCN(Cc2ccc(F)cc2)CC1)c1ccccc1 (stereo not given) | 12 |
| CC(C)c1noc(Cn2ncc3ccccc3c2=O)n1 | -9.946 |
| COc1ccc(-c2cnc(CN3CCCC3CO)o2)cc1 (stereo not given) | -7.324 |
| O=C(CCOc1ccccc1F)N1CCC(O)CC1 | 96.9 |
| Cc1cc(C)c2ncn(CCC(C)O)c(=O)c2c1 (stereo not given) | -16.19 |
| c1ccn(Cc2nnc3n2CCCN(c2cnccn2)C3)c1 | 100.7 |
| Cc1cc(CN(C)C2CCCN(Cc3noc(C4CC4)n3)C2)no1 (stereo not given) | 1.987 |
| CN(C)[C@@H]1CCN(c2ncc(F)cn2)[C@H]1Cc1ccccc1.O=C(O)C(F)(F)F.O=C(O)C(F)(F)F | 3.414 |
| CNc1nc(C2CCCCN2C(=O)C(C)(C)OC)nc2c1CN(C)CC2 (stereo not given) | 100.3 |
| COC(=O)c1ccc(CNC2CC(=O)N(Cc3cccc(F)c3)C2)cc1 (stereo not given) | 2.767 |
| Cc1cc(C)n2c(CCCNS(=O)(=O)c3ccc(F)cc3)nnc2n1 | 115.4 |
| CCOCC(=O)N1CC[C@H]2[C@@H]1CCC(=O)N2Cc1csc(C)n1 | 22.07 |

| SMILES | Percent Effect [%] |
| --- | --- |
| CC(C)=CCC1(C(=O)O)CCCN(c2ccnc(N)n2)C1 (stereo not given) | 0.6776 |
| CC(=O)N(c1ccc(F)cc1)c1nc(CN2CCCC2C(C)C)cs1 (stereo not given) | -4.339 |
| COc1cc(C(=O)NCCc2cccc(C)c2)on1 | -13.11 |
| Cc1nc(CN(C)C2CCN(Cc3sc(C)nc3C)C2)no1 (stereo not given) | -5.233 |
| COc1cccc(-n2nnc(C(=O)N3CCCC3)c2C)c1 | -5.233 |
| NC(=O)N1CCCC1COC(=O)c1cc(F)ccc1F (stereo not given) | -4.772 |
| O=C1CN(Cc2nnc(-c3ccccc3Br)o2)CCN1 | -2.201 |
| Cc1ccc(S(=O)(=O)NC2CCC(=O)NC2)cc1Br (stereo not given) | -11.56 |
| CC(Nc1ccc(CCN2CCOCC2)cc1)C(=O)N(C)CCC#N (stereo not given) | 7.396 |
| O=C(NCCCn1cccn1)c1csc2c1CCCC2 | -1.067 |
| O=C(O)[C@@H]1CN(Cc2c[nH]c(CC3CCCC3)n2)C[C@H]1c1ccncc1 | -4.479 |
| CN(C)C(=O)c1cn[nH]c1C1CCCN1Cc1cncn1C (stereo not given) | 96.91 |
| COc1cc(O)cc2c1C(=O)CC(c1ccc(O)cc1)O2 (stereo not given) | -2.59 |
| Cc1cccc(-c2nc(CN3CCc4c(ncn4C)C3)no2)c1 | 5.431 |
| CCN(CC)S(=O)(=O)CCNC(=O)N(C)C(C)c1ccccn1 (stereo not given) | -1.522 |
| Cc1cnc(N2C[C@@H]3[C@@H](C(=O)NCC(C)C)CCS(=O)(=O)[C@@H]3C2)nc1 | -2.009 |
| Cc1c(C2CCOC(C)(C)C2)nc(N)c(C#N)c1-c1ccc(O)cc1 (stereo not given) | 105.2 |
| CN(CCc1ccncc1)Cc1nccn1Cc1ccccc1 | 0.009024 |
| Cc1ccc(N2CC3(COCCN(Cc4ccccn4)C3)OCC2=O)s1.O=C(O)C(F)(F)F.O=C(O)C(F)(F)F (stereo not given) | -3.574 |
| NC(=O)C(NC(=O)COC1CCCC1)c1ccccc1 (stereo not given) | -1.81 |
| OC1CCN([C@@H]2CCN(c3nc(-c4ccccc4)no3)C[C@H]2O)CC1 | -5.249 |
| CS(=O)(=O)NC[C@]12COC[C@H]1CN(CCc1ccccc1)C2.O=C(O)C(F)(F)F | 1.225 |
| CO[C@H]1CC[C@H]2[C@H]1OCCN2Cc1ccc(F)cc1.O=C(O)C(F)(F)F | 91.7 |
| Cc1cccc(CNC(=O)CCc2c(C)nc3cc(O)nn3c2C)n1 | 101.6 |
| CN(Cc1ccco1)C1CCC12CCN(C(=O)N1CCCC1)CC2.O=C(O)C(F)(F)F (stereo not given) | -11.51 |

| SMILES | Percent Effect [%] |
| --- | --- |
| Cc1n[nH]c(C2CN(CC(=O)NCCc3ccsc3)CCO2)n1 (stereo not given) | -13.37 |
| CC(=O)N[C@@H]1CN(Cc2nnc(-c3ccccc3)o2)C[C@H]1C(C)C | 0.5134 |
| COCCN1CC(O)CN(C(=O)c2cccc(C(F)(F)F)c2)CC1=O (stereo not given) | 96.14 |
| COCCCN1CC2(CCC1=O)CCN(Cc1cc(C)no1)CC2 | -12.58 |
| Cc1nc(CC(=O)NCCNc2nccc(C(F)(F)F)n2)cs1 | -6.146 |
| CN(CCO)C[C@@H]1CN(C(=O)Cc2ccc3ccccc3c2)C[C@@H]1CO | -10.71 |
| Cc1cc(O)nc(C2CCN(C(=O)CO)CC2)n1 | 98.46 |
| COC(=O)c1cc(OCC2CCC2)cc(C(=O)N[C@@H]2CNCC[C@H]2O)c1 | 8.764 |
| COc1cccc2c1OCC(CNC(=O)Cn1ccnc1C)C2 (stereo not given) | -7.516 |
| CC(SCCC(=O)NC(N)=O)c1ccc(F)cc1F (stereo not given) | -2.178 |
| CC(=O)Nc1cc(F)c(S(=O)(=O)N(C)CC2CCC2)c(F)c1 | 32.27 |
| Cc1ccc(-c2nc(CN3CCC(N4CCNC4=O)CC3)co2)cc1 | 99.39 |
| Cc1nc(CN2CCc3nc(N4CCCC4)nc(NC(C)C)c3C2)cs1 | -7.957 |
| CNC(=O)[C@@H](C1CCCCC1)N1CCC[C@H]1C(=O)NCCN1CCCC1.Cl.Cl | 1.393 |
| Cc1noc([C@@]23CCO[C@@H]2CCN(C(=O)c2cc(C)c(C)s2)C3)n1 | 6.303 |
| CCCn1[nH]cc/c1=N\C(=O)CN1CCCC1c1c(C)nn(C)c1C (stereo not given) | -11.65 |
| CSCCC(=O)N1CCN(CC(O)C(C)(C)C)CC1 (stereo not given) | -10.5 |
| CC(C)Cc1cc(C(=O)NC(C)(CO)CO)n(C)n1 | 11.8 |
| CCn1cc(NC(=O)C2CCN(CC(=O)NC(C)(C)CC)CC2)cn1 | 91.29 |
| CC(=O)NCC(=O)N1CCn2cc(CN3CCCCC3)nc2C1.O=C(O)C(F)(F)F | -3.049 |
| CCN(CC)Cc1cc(C(=O)N2CC[C@@]3(O)CCCC[C@H]3C2)c(C)o1 | -6.043 |
| Cc1nn(C)c(C)c1C1CCCN1C(=O)CCc1cscn1 (stereo not given) | -3.183 |
| Cc1csc(CN2CCC(C(=O)O)(n3ccc(-c4ccco4)n3)CC2)n1 | 105 |
| COc1cc2c(cc1OC)CN(C(=O)NC(C)c1nncn1C)CC2 (stereo not given) | -16.43 |
| CCCN1Cc2cc(Br)ccc2OCC1=O | 11.44 |
